Data taken from PubChem BioAssay AID624405 (Broad Institute, 2012).
Hit rate of the full screen: of about 1,900 compounds, about 250 (13%) were called active. Not shown: some 4% with an inconclusive outcome. Not all results are given here. Measured potencies and affinities stand elsewhere. Unmarked numbers belong to inactive results.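 The calls were made as follows: active = fitted curve reaches 40% rescue activity at or below the top valid dose, in every test run; inconclusive = test runs disagree, some active and some inactive; inactive = every run misses the threshold or moves the wrong way.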

Test: suppressors of statin myotoxicity in myotubes, dose response, cell-based, C2C12 myotubes, ATP luminescence, cherry pick (AID 624405);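 also: myotubes are challenged with simvastatin at 10 µM to lower ATP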
Conditions: C2C12 myotubes + simvastatin, 48 h, scaled: DMSO wells 0, geranylgeraniol wells 100; series mostly up to 19.5 µM; rescue activity (ATP increase): at the top concentration

Row | SMILES | rescue activity (ATP increase)
1 | CC1(C)CC(C(=O)Nc2nccs2)CCO1 (stereo not drawn) | 0.246%
2 | C[C@@H]1CN([C@@H](C)CO)C(=O)c2cc(NS(=O)(=O)c3cccs3)ccc2O[C@H]1CN(C)S(=O)(=O)c1ccc(Cl)cc1 | 10.6% [at 21 µM]
3 | COc1ccc(OC)c(S(=O)(=O)Nc2ccccc2C)c1 | 1.7%
4 | CCCOn1nnnc1-c1ccccc1 | 36.3%
5 | C[C@@H]1CCCCO[C@H](CN(C)C(=O)Nc2cccc3ccccc23)[C@H](C)CN([C@@H](C)CO)C(=O)c2cc(NS(=O)(=O)c3ccc(Cl)cc3)ccc2O1 | 9.78%
6 | CC1CCN(c2ncnc3c2cnn3Cc2ccc(Cl)cc2)CC1 | 30.3%
7 | C[C@H]1CN([C@@H](C)CO)C(=O)c2cc(C3=CCCCC3)cnc2O[C@@H]1CN(C)Cc1ccccc1F | 14.8%
8 | COc1ccccc1OCCNC1CCCC1 | 13%
9 | C[C@@H]1CN([C@H](C)CO)C(=O)Cc2cc(NS(=O)(=O)c3cn(C)cn3)ccc2O[C@@H]1CN(C)Cc1ccc(-c2ccccc2)cc1 | 26.4%
10 | CCOC(=O)c1nn(-c2cccc(Cl)c2)c(C)c1C(C)=O | 17.9%
11 | O=C(Cn1cnc2c(cnn2-c2ccccc2)c1=O)c1ccc(Cl)cc1 | 30.3%
12 | COc1ccc(NC(=O)Nc2cccc3c2O[C@@H](CN(C)C(=O)Nc2cccc4ccccc24)[C@@H](C)CN([C@H](C)CO)C3=O)cc1 | 4.56%
13 | C[C@@H]1CN([C@@H](C)CO)C(=O)c2cc(N(C)C)ccc2O[C@H]1CN(C)Cc1ccc(-c2ccccc2)cc1 | 9.05% [at 21 µM]
14 | Oc1ccccc1/C=N/c1c(-c2ccco2)nc2ccccn12 | -96%
15 | CC(c1nc2ccccc2c(=O)[nH]1)N1CCN(C)CC1 (stereo not drawn) | -6.72%
16 | C[C@H]1CN([C@@H](C)CO)C(=O)c2cc(NS(=O)(=O)c3cccs3)ccc2O[C@H]1CN(C)Cc1ccc(Cl)c(Cl)c1 | 0.067%
17 | O=C(NCc1ccco1)C1CCCN(S(=O)(=O)c2ccccc2)C1 (stereo not drawn) | 12.2%
18 | O=C(Nc1ccc(S(=O)(=O)N2CCCCC2)cc1)c1ccco1 | -19.1%
19 | C[C@@H]1CN([C@H](C)CO)C(=O)c2cc(NC(=O)Cc3cn(C)c4ccccc34)ccc2O[C@H]1CN(C)Cc1ccc(-c2ccccc2)cc1 | 24.7%
20 | C[C@H]1CN([C@@H](C)CO)C(=O)c2cc(NC(=O)Cc3cn(C)c4ccccc34)ccc2O[C@@H]1CN(C)Cc1ccc(C(F)(F)F)cc1 | 21.4%
21 | C[C@H](CO)N1C[C@H](C)[C@H](CN(C)Cc2ccc(C(=O)Nc3ccccc3N)cc2)Oc2ccc(NC(=O)Cn3cnnn3)cc2C1=O | 35.1% [at 21 µM]
22 | CC(=O)N(C)c1ccc(OCC(O)COc2ccc(N(C)C(C)=O)cc2)cc1 | 4.59%
23 | Cc1cccc(NC(=O)C2CCCN(S(=O)(=O)c3cccc4nsnc34)C2)n1 (stereo not drawn) | 20.1%
24 | CN(C(=O)c1ccc(NC(=O)Cc2ccc(NC(=O)C3CCN(C(=O)CCc4ccccc4)CC3)cc2)cc1)C1CC1 | 11.6%
25 | CCCc1cc(Nc2c(C)n(C)n(-c3ccccc3)c2=O)n2c(nc3ccccc32)c1C#N | 2.07%

Row | SMILES | rescue activity (ATP increase)
26 | Cc1ccc(S(=O)(=O)Nc2cccc3c2O[C@@H](CN(C)Cc2ccc(C(F)(F)F)cc2)[C@H](C)CN([C@H](C)CO)C3=O)cc1 | 33.9%
27 | C[C@@H]1CCCCO[C@@H](CN(C)S(=O)(=O)c2ccc(Cl)cc2)[C@H](C)CN([C@H](C)CO)C(=O)c2cc(NS(C)(=O)=O)ccc2O1 | -1.19%
28 | O=C(Nc1ccc(NC(=O)c2ccco2)nc1)c1ccccn1 | -75.5%
29 | COc1ccc(NC(=O)Nc2ccc3c(c2)C(=O)N([C@@H](C)CO)C[C@@H](C)[C@H](CN(C)Cc2ccc(C(F)(F)F)cc2)OCCCC[C@H](C)O3)cc1 | -26%
30 | O=C(NCC12CC3CC(CC(C3)C1)C2)c1nn2c(c1Cl)NC(c1ccco1)CC2C(F)(F)F (stereo not drawn) | 2.04%
31 | COc1ccc(NC(=O)Nc2ccc3c(c2)C(=O)N([C@H](C)CO)C[C@H](C)[C@@H](CN(C)Cc2ccc(C(F)(F)F)cc2)OCCCC[C@@H](C)O3)cc1 | -5.5%
32 | COc1ccc(NC(=O)N(C)C[C@H]2Oc3c(NC(=O)Nc4cccc5ccccc45)cccc3C(=O)N([C@H](C)CO)C[C@H]2C)cc1 | -7.61%
33 | Cc1noc(C)c1S(=O)(=O)N(C)C[C@H]1Oc2ccc(NC(=O)Nc3cccc4ccccc34)cc2CC(=O)N([C@H](C)CO)C[C@@H]1C | 4.95%
34 | COc1ccccc1N1CCN(Cc2nc3ccsc3c(=O)[nH]2)CC1 | -27.8%
35 | CN1CCN(C2=Cc3ccccc3Sc3cc(F)ccc32)CC1 | -37.4%
36 | Cc1noc(C)c1S(=O)(=O)Nc1ccc2c(c1)CC(=O)N([C@@H](C)CO)C[C@H](C)[C@@H](CN(C)Cc1ccc(Cl)c(Cl)c1)O2 | -10.4% [at 21 µM]
37 | Cc1noc(C)c1S(=O)(=O)Nc1ccc2c(c1)CC(=O)N([C@H](C)CO)C[C@H](C)[C@@H](CN(C)Cc1ccc(Cl)c(Cl)c1)O2 | 31.6%
38 | Cc1noc(C)c1S(=O)(=O)Nc1ccc2c(c1)CC(=O)N([C@H](C)CO)C[C@@H](C)[C@H](CN(C)Cc1ccc(Cl)c(Cl)c1)O2 | 37.4%
39 | Cc1noc(C)c1S(=O)(=O)Nc1ccc2c(c1)CC(=O)N([C@H](C)CO)C[C@@H](C)[C@@H](CN(C)Cc1ccc(C(F)(F)F)cc1)O2 | 27.1%
40 | Cc1noc(C)c1S(=O)(=O)Nc1ccc2c(c1)CC(=O)N([C@@H](C)CO)C[C@@H](C)[C@H](CN(C)Cc1ccc(-c3ccccc3)cc1)O2 | 27.5%
41 | Cc1noc(C)c1S(=O)(=O)Nc1ccc2c(c1)CC(=O)N([C@H](C)CO)C[C@@H](C)[C@@H](CN(C)Cc1ccc(Cl)c(Cl)c1)O2 | 25.4% [at 21 µM]
42 | C/C=C/c1ccc2c(c1)O[C@@H](CN(C)C(=O)NC1CCCCC1)[C@@H](C)CN([C@@H](C)CO)S2(=O)=O | 1.41%
43 | O=C(O)CC(c1ccccc1)n1cccc1 (stereo not drawn) | -17%
44 | O=C(CN1CCN(C(=O)c2ccco2)CC1)Nc1cc(C(F)(F)F)ccc1Cl | 12.5%
45 | COc1ccc(NC(=O)Nc2ccc3c(c2)C(=O)N([C@H](C)CO)C[C@H](C)[C@H](CN(C)Cc2ccc(C(F)(F)F)cc2)OCCCC[C@@H](C)O3)cc1 | 22.8%
46 | CCn1ncc(Br)c1C(=O)Nc1cc(C(=O)OC)ccc1C(=O)OC | 7.32%
47 | O=C(C[C@H]1CC[C@H]2[C@@H](COC[C@@H](O)CN2Cc2ccc(Oc3ccccc3)cc2)O1)N1CCCCC1 | -0.333%
48 | O=C(C[C@@H]1CC[C@@H]2[C@H](COC[C@H](O)CN2Cc2ccc(C(F)(F)F)cc2)O1)NCCc1ccccc1 | 3.36%
49 | O=C(C[C@H]1CC[C@H]2[C@@H](COC[C@H](O)CN2Cc2ccc(Oc3ccccc3)cc2)O1)N1CCCCC1 | -0.632%
50 | O=C(C[C@@H]1CC[C@H]2[C@@H](COC[C@@H](O)CN2Cc2ccc(Oc3ccccc3)cc2)O1)Nc1nccs1 | 15.2%

Row | SMILES | rescue activity (ATP increase)
51 | CC(C)NC(=O)Nc1cccc2c1O[C@H](CN(C)Cc1ccc(-c3ccccc3)cc1)[C@@H](C)CN([C@@H](C)CO)C2=O | 15.1%
52 | Cc1ccc(S(=O)(=O)NCCN=C(CN2CCCC2)NS(=O)(=O)c2ccc(C)cc2)cc1 | 10.6%
53 | CC(=O)OC1CC(n2ccc(NC(=O)c3ccccc3)nc2=O)OC1CO (stereo not drawn) | 11.3%
54 | COc1ccc2oc(=O)cc(CN3CCN(Cc4ccc(OC)c(OC)c4OC)CC3)c2c1 | -43.4%
55 | C[C@@H]1CN([C@@H](C)CO)C(=O)Cc2cc(N(C)C)ccc2O[C@H]1CN(C)Cc1ccc2c(c1)OCO2 | 16.1%
56 | O=c1c2ccccc2ncn1Cc1nc2ccccc2s1 | -11.5%
57 | COc1ccc(Cc2nc(C(=O)Nc3ccc(OC)cc3)cs2)cc1 | 4.07%
58 | C[C@@H]1CCCCO[C@@H](CN(C)C(=O)Nc2cccc3ccccc23)[C@@H](C)CN([C@@H](C)CO)C(=O)c2cc(NS(=O)(=O)c3ccc(Cl)cc3)ccc2O1 | 3.78% [at 21 µM]
59 | COc1cccc(C#Cc2ccc3c(c2)O[C@H](CN(C)C(=O)c2ccccn2)[C@H](C)CN([C@H](C)CO)S3(=O)=O)c1 | -0.261%
60 | Cc1ccc(S(=O)(=O)N(C)c2ccc(C(=O)O)cc2)cc1 | -15.7%
61 | CCC1(C)Cc2c(sc3nc(NN)n(C)c(=O)c23)CO1 (stereo not drawn) | 30.3% [at 10 µM]
62 | C[C@H]1CN([C@@H](C)CO)C(=O)c2cc(C3=CCCCC3)cnc2O[C@H]1CN(C)Cc1ccccc1F | 16.7%
63 | C[C@@H]1CN([C@@H](C)CO)C(=O)c2cc(C#CC3CCCCC3)cnc2O[C@H]1CN(C)S(=O)(=O)c1ccc(F)cc1 | 14.9%
64 | C[C@@H]1CN([C@H](C)CO)C(=O)Cc2cc(NC(=O)CCCCCC(=O)Nc3ccccc3N)ccc2O[C@H]1CN(C)Cc1ccc(Oc2ccccc2)cc1 | 35.7%
65 | C[C@H]1CN([C@@H](C)CO)C(=O)Cc2cc(NC(=O)CCCCCC(=O)Nc3ccccc3N)ccc2O[C@@H]1CN(C)Cc1ccc(Oc2ccccc2)cc1 | 37.8% [at 21 µM]
66 | O=C(c1ccco1)N(Cc1ccco1)c1ccc(O)cc1 | 21.1%
67 | C[C@H]1CCCCO[C@H](CN(C)S(=O)(=O)c2ccc(Cl)cc2)[C@@H](C)CN([C@@H](C)CO)C(=O)c2cc(NS(C)(=O)=O)ccc2O1 | 9.53%
68 | COCCNC(=O)CSc1nc2ccccc2c2nc(C)nn12 | -16.7%
69 | C[C@H](CO)N1C[C@H](C)[C@@H](CN(C)Cc2ccc(-c3ccccc3)cc2)Oc2ccc(NC(=O)Cn3cnnn3)cc2CC1=O | 20.2%
70 | C[C@@H]1CN([C@@H](C)CO)C(=O)c2cc(C#Cc3ccc(F)cc3)cnc2O[C@H]1CN(C)C(=O)c1ccccc1F | 26.9%
71 | COc1ccc(S(=O)(=O)Nc2ccc3c(c2)C(=O)N([C@H](C)CO)C[C@H](C)[C@H](CN(C)Cc2ccc(Cl)c(Cl)c2)OCCCC[C@@H](C)O3)cc1 | 33.4%
72 | CN1C(=O)c2cc(NC(=O)c3cscn3)ccc2OC[C@H]2O[C@H](CC(=O)NCc3ccc(Cl)c(Cl)c3)CC[C@H]21 | 22.7%
73 | COc1ccc(S(=O)(=O)Nc2ccc3c(c2)CC(=O)N([C@H](C)CO)C[C@@H](C)[C@H](CN(C)Cc2ccc(Cl)c(Cl)c2)O3)cc1 | 38.2% [at 21 µM]
